Measurements taken from ChEMBL document CHEMBL3988442, “University of Dundee, Small-Polar-MMV Screening Library” (2021).

Assays:
[1] = target: T1, Aspartate--tRNA(Asp/Asn) ligase (Mycobacterium tuberculosis (strain ATCC 25618 / H37Rv)) (UniProt P9WFW3); experiment: Assay for Asp RNA synthetase-1 from Mycobacterium tuberculosis; type: functional; set-up: scale not given: direction of the effect not stated beside the values; conditions: 30 µM; note: in the data most compounds retested in dose-response had high values
T1 sequence (whole entry): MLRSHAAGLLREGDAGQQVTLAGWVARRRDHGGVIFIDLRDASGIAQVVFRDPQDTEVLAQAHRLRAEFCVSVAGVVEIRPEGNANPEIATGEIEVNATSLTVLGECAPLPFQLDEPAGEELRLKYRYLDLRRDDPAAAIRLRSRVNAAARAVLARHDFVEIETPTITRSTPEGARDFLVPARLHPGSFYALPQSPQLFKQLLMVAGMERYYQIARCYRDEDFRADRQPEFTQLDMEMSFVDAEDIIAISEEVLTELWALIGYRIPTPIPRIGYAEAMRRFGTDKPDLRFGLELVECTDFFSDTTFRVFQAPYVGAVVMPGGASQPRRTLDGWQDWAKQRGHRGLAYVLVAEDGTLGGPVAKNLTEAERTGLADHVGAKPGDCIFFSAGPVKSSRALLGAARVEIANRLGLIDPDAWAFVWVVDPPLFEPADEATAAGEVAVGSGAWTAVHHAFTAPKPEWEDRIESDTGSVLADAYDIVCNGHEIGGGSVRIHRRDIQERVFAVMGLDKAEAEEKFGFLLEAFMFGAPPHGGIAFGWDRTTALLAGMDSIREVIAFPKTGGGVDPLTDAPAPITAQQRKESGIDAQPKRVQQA

[2] = target: Shiga toxin 2 (Escherichia coli O157:H7) (UniProt P09385+P09386); experiment: E. coli 0.157:H7 Shiga Toxin SOP - stx2 screening assay; type: functional; set-up: scale not given: direction of the effect not stated beside the values; conditions: 30 µM

SMILES	Percent Effect [1]	Percent Effect [2]
O=C(NCC(Cc1cccc(F)c1)N1CCCC1=O)c1cnccn1 (stereo unspecified)	-5.12%	-15.9%
Cc1nc(CN2CCCC(N(C)Cc3c(C)noc3C)C2)no1 (stereo unspecified)	-5.45%	18.6%
Cc1nc(C2CCCN(C(=O)C(C)(C)n3cc(Cl)cn3)C2)no1 (stereo unspecified)	-5.75%	-14.3%
CC(C)(C)c1nc(CN2CCC(c3nc4cc(Cl)ccc4o3)CC2)no1	-2.4%	-14.9%
COc1ccccc1-c1noc(CN2CCCC2Cn2cccn2)n1 (stereo unspecified)	-7.54%	21.6%
Cc1ccc(CC(=O)N2CCc3nnc(N(C)C)cc3C2)cn1	0.322%	-40.7%
CC(C)OCCOCc1cccc(NC(=O)NCc2ccncc2)c1	13%	-69.6%
O=C(Cc1ccccc1F)N1CCN(C(=O)c2ccoc2)CC1	5.87%	-6.64%
Cc1cc(CN(C)C(=O)c2ccnc(N(C)C)c2)no1	-3.84%	-18.4%
Cc1nc(C)c(CC(=O)Nc2ncc(C)s2)c(=O)[nH]1	-3.61%	30.1%
CC(Cc1ccco1)NC(=O)Nc1ccc(S(C)(=O)=O)nc1 (stereo unspecified)	1.12%	-17.3%
CC(C)CCN1CN=C(NS(=O)(=O)c2ccc(F)cc2)NC1	-1.13%	-27.2%
CC1CCCCN1C(=O)CN1CCN(c2ccc3nncn3n2)CC1 (stereo unspecified)	0.945%	-8.03%
Cc1cnc2c(S(=O)(=O)NCC3CCN(C4CC4)C3)cccc2c1 (stereo unspecified)	3.65%	25.5%
CN(Cc1cc(-c2ccccc2)no1)C1CCCN(c2cccnn2)C1 (stereo unspecified)	-2.03%	-0.584%
CCOc1ccccc1OC1CCN(C(=O)c2cc[nH]n2)CC1	0.989%	39.1%
CC(C)c1nc(C2CCCN2CC(=O)N2CCNC2=O)no1 (stereo unspecified)	1.61%	-10.5%
Cc1cc(C)c(CNC(=O)N2CCCC2c2cccn2C)c(=O)[nH]1 (stereo unspecified)	-3.71%	-31.2%
Cc1nc(CCC(=O)NC2CCC2)cc(C2CCNCC2)n1	1.96%	-6.49%
Fc1ccc(CN2CCC(c3n[nH]c4ncccc34)CC2)cc1F	5.4%	15.2%
O=C(NCCNc1ncccn1)C1CC(=O)N(CC(F)(F)F)C1 (stereo unspecified)	-6.31%	20.8%
Cc1cccc2[nH]c(C3CCN(C(=O)c4ccnn4C)CC3)nc12	-0.0892%	-69.6%
O=C1COC2(CCN(Cc3ccccn3)CC2)CN1CC1CC1	4.21%	-7.99%
CC(C)n1ccnc1CN1CCCN(C(=O)c2cccnc2O)CC1	-2.15%	-43.9%
Cc1occc1C(=O)N1CCC2(CCCN(CC3CCC3)C2=O)C1 (stereo unspecified)	-2.62%	-2.14%
CC(C)c1nnc2ccc(N3CCC(C(N)=O)CC3)nn12	-3.92%	-20.5%

SMILES	Percent Effect [1]	Percent Effect [2]
CSc1ccc(NS(=O)(=O)c2cnn(C)c2)cn1	1.57%	-7.54%
COc1ccccc1C(O)CNCc1c(C(C)C)nn(C)c1N(C)C (stereo unspecified)	-6.86%	9.26%
CC(C)NC(=O)N1CCN(CC2CC2)CC2(CC(=O)N(C)C2)C1 (stereo unspecified)	0.324%	-11.9%
O=C1NCCCCC1Sc1nnc(C2CC2)n1C1CC1 (stereo unspecified)	-6.09%	3.62%
CN(C)C[C@H]1OC[C@@H]2CCN(C(=O)c3ccco3)C[C@@H]21	-2.13%	-9.03%
CCCS(=O)(=O)N1CCC2(CN(c3ccsc3)C(=O)CN2C)C1 (stereo unspecified)	-3.98%	-8.23%
CC(NC(=O)CCCOc1ccccc1Cl)c1ccncc1 (stereo unspecified)	5.49%	-35%
Cc1nc(C2(NCC(=O)NCCc3cccs3)CCCC2)no1	-3.06%	8.44%
CC(C)NC(=O)c1n[nH]c(-n2cnnc2)n1	-4.62%	-0.0919%
CN1CCc2c(C#N)c(NCCCN3CCOCC3)n3cnnc3c2C1	5.9%	5.95%
Cc1nc(C2CCCN2CCCNS(C)(=O)=O)no1 (stereo unspecified)	-0.167%	23.5%
Cc1ncc(CN(C)C2CCCN(Cc3noc(C4CC4)n3)C2)s1 (stereo unspecified)	-2.9%	11.1%
Cc1cc(CN2CCN(C(=O)NC(C)c3cccnc3)CC2)on1 (stereo unspecified)	-1.43%	24.6%
Cc1cc(CN(C)C(=O)NC(C)c2nncn2C)no1 (stereo unspecified)	-3.43%	6.65%
Cc1cccc(-c2noc(CN3CCC(N4CCNC4=O)CC3)n2)c1	0.152%	11.2%
CCCNC(=O)C(C)n1cc(Br)cn1 (stereo unspecified)	5.47%	-46.7%
CC(C)(C)c1ncc(C(=O)NCCNC(=O)c2ccccc2)s1	1.94%	36.9%
O=C(c1ccco1)N1CC[C@H]2[C@H]1CCN2CC1CCOCC1	1.99%	-28%
O=C(NCCCn1ccnc1)N1CCCC1c1cccs1 (stereo unspecified)	-2.61%	-5.52%
Cc1ccc(NC(=O)NC(C)C(=O)N2CCS(=O)(=O)CC2)cc1 (stereo unspecified)	1.19%	12.8%
O=C(NCCN1CCNCC1)c1nc2ccccc2c(=O)[nH]1	2.9%	-55.8%
CC(NC(=O)NCCCN1CCCCCC1)c1nncn1C (stereo unspecified)	2.07%	-17.6%
COc1ccc(CN2CCn3cc(CN4CCCCC4)nc3C2)cc1	4.3%	-5.01%
CN(C)[C@@H]1CCN(c2ncccn2)[C@H]1Cc1ccncc1	0.268%	-22.4%
CCOCCCNC(=O)c1cc(C)nc(N2CCCC2)n1	-5.84%	-10.3%
O=C(O)c1nnn(Cc2cccc(C(F)(F)F)c2)c1-c1cccnc1	-1.36%	-46.6%

SMILES	Percent Effect [1]	Percent Effect [2]
CSCCNC(=O)c1ccc(OC2CCN(CC(C)(C)C)CC2)c(Cl)c1	1.62%	-38.1%
Cc1ccc(CN2CCc3ncc(CNS(C)(=O)=O)n3CC2)o1	1%	-24.4%
COCC(C)(O)CNC(=O)COc1ccccc1OC (stereo unspecified)	-4.69%	-2.25%
CCc1nc(C2CCCN2C(=O)c2nc(C)n3ccccc23)no1 (stereo unspecified)	-1.96%	-2.42%
CCC(C)(C)NC(=O)C1CC(=O)N(CC2CC2)C1 (stereo unspecified)	5.42%	28.9%
CCS(=O)(=O)N1CCC[C@]2(C(=O)N(C)C)CN(c3ncccn3)C[C@@H]2C1	2.53%	-34.5%
COCCN1CCC(NCc2cccc(F)c2)C1 (stereo unspecified)	-3.37%	-17.4%
O=C1CCC2(CCCN(c3ncc(F)cn3)CC2)N1CC1CC1 (stereo unspecified)	-1.91%	-3.81%
O=C(Cc1ccsc1)N1C[C@@H]2CN(Cc3ccoc3)CCO[C@@H]2C1	-1.48%	-6.92%
CCc1ccc(S(=O)(=O)Nc2cc(OC)c(OC)cc2C(=O)O)s1	5.87%	27.3%
COCCn1ccc2cc(NC(C)=O)ccc21	-5.18%	-9.31%
CNC(=O)c1cccc(C2CNCCN2C(C)=O)c1 (stereo unspecified)	-2.04%	-2.23%
O=C(CCc1nccs1)N1CCCC(N2CCNC2=O)C1 (stereo unspecified)	6.01%	-8.24%
O=C(NCC1CCOC1)c1csc(-c2cccc(Cl)c2)n1 (stereo unspecified)	0.759%	5.81%
Cc1ccc(CN2CCCn3nnc(COCC4CC4)c3C2)s1	-4.16%	0.0593%
CC(C)(C)C(=O)NCCc1ccn(-c2ccccc2)n1	-7.82%	-32.2%
Cc1ccccc1-c1cncc(C2CCN(C(=O)CN(C)C)CC2)n1	6.8%	-18.5%
Cc1cc(C2CCCN(CCCNS(C)(=O)=O)C2)n[nH]1 (stereo unspecified)	-3.97%	8.81%
COc1c(CNCC(O)c2cccc(F)c2)c(C(C)C)nn1C (stereo unspecified)	7.7%	15.6%
COC(=O)c1sccc1S(=O)(=O)N1CCC(Oc2cccnn2)CC1	-2.42%	-7.45%
Cn1cccc1C(=O)NCc1cnc2n1CCN(C(=O)N1CCCC1)C2	-0.495%	-94.8%
Cc1nc(C)n(C2CCCN(C(=O)c3ccc(F)cc3F)C2)n1 (stereo unspecified)	-6.88%	1.49%
Cc1ccccc1Oc1ncccc1CNS(C)(=O)=O	-3.12%	-11.9%
c1cnn(Cc2cn3c(n2)CN(Cc2nccs2)CC3)c1	-2.35%	-23.5%
CN(Cc1cnn(C)c1)C(=O)NC1CCS(=O)(=O)C1 (stereo unspecified)	-2.67%	14.6%
CCNc1cc2c(nn1)CCN(C(=O)c1ccc(NC3CC3)nc1)C2	-0.723%	2.8%

SMILES	Percent Effect [1]	Percent Effect [2]
O=C1[C@H]2CN(CC3CC3)C[C@H]2CN1Cc1cccc(F)c1	1.33%	-1.04%
CNCC(=O)N1CCC(c2ccnc(Nc3ccc(C)cn3)n2)C1 (stereo unspecified)	2.93%	-58.2%
O=C(O)c1cc(NS(=O)(=O)c2cccc(Cl)c2F)ccc1Cl	0.425%	20.1%
CCc1nc(C2CCCN2CC(=O)Nc2nncs2)no1 (stereo unspecified)	-0.364%	2.9%
Cn1cc(CCNC(=O)CCc2ccc3c(c2)OCO3)cn1	1.25%	21.4%
COc1cc(CNC(=O)c2c(C)noc2C(C)C)ccn1	-1.27%	-44%
COc1c(C2CCCN2C(=O)c2cc(Cl)c[nH]2)c(C)nn1C (stereo unspecified)	0.802%	-13%
CN(C)c1cc(C(=O)N2CCCN(Cc3cscn3)CC2)ccn1	-2.62%	-13.1%
Cc1cc(C[C@@H]2COC[C@@H]2NC(=O)CN2CCCC2)on1	4.6%	-10.1%
Cc1noc(C2CCC3(CCN(C(=O)C4=CCCCC4)CC3)O2)n1 (stereo unspecified)	-2.98%	7.42%
CCc1ccc(NC(=O)N2C[C@H]3C[C@H](C(=O)NC)[C@@H](C2)O3)cc1	3.34%	-5.17%
CNC1CCCN(Cc2noc(C3CC3)n2)C1 (stereo unspecified)	-0.881%	-5.27%
CCc1cnc(N)nc1NCCN1CCCCC1	0.268%	-30.3%
CN(C)c1ncc(CN2CCOC(C(=O)Nc3ccccc3)C2)cn1 (stereo unspecified)	6.13%	-0.28%
COc1ccc(CCC(=O)N2CCCC2Cn2cc(C)cn2)cc1F (stereo unspecified)	-1.15%	18.7%
CC(C)CCNC(=O)c1sccc1N(C)S(=O)(=O)c1ccccc1	5.12%	-20%
CN(Cc1ccco1)C(=O)[C@H]1CSCN1C(=O)OC(C)(C)C	-1.74%	10.2%
CCNC(=O)[C@@H]1C[C@H](NC(=O)Cc2ccsc2)CN1Cc1ccc(C)o1	-0.518%	18.7%
Cc1ccc(C)c(NC(=O)c2n[nH]c(-n3cnnc3)n2)c1	-4.33%	-11.6%
CC(=O)c1cccc(OCCCC(=O)N(C)CCc2ccncc2)c1	-0.591%	-45.6%
CC(c1ccc(F)c(F)c1)N1CCN(Cc2nccn2C)CC1 (stereo unspecified)	-2.85%	-13.2%
O=C(O)c1cc2c(nc1O)CC(c1cccs1)CC2=O (stereo unspecified)	2.79%	-19.6%
Cc1cnn(C2CCCN(C(=O)c3cnc4ccccc4n3)C2)c1 (stereo unspecified)	9.11%	25.1%
CN(C)c1ccc(C(=O)N2CCN(Cc3cscn3)CC2)cc1F	5.95%	-20.8%
O=C(Cc1cccnc1)N1CCC(OCc2ccccc2)CC1	-3.5%	7.67%
